TDP1 inh = blocks human tyrosyl-DNA phosphodiesterase 1; recombinant TDP1, AlphaScreen DNA substrate cleavage; Potency, µM (highest dose often 130 µM), for the others: at the highest dose activity change, negative = inhibition, hits mostly inhibitors; actives 0.28% (n = 350,000); AID 485290; also: % is scaled to controls: 0 for no effect and ±100 for the full control effect; nearly all actives have a fitted effect of over 40% in size
Target sequence (Q9NUW8 whole entry, looked up): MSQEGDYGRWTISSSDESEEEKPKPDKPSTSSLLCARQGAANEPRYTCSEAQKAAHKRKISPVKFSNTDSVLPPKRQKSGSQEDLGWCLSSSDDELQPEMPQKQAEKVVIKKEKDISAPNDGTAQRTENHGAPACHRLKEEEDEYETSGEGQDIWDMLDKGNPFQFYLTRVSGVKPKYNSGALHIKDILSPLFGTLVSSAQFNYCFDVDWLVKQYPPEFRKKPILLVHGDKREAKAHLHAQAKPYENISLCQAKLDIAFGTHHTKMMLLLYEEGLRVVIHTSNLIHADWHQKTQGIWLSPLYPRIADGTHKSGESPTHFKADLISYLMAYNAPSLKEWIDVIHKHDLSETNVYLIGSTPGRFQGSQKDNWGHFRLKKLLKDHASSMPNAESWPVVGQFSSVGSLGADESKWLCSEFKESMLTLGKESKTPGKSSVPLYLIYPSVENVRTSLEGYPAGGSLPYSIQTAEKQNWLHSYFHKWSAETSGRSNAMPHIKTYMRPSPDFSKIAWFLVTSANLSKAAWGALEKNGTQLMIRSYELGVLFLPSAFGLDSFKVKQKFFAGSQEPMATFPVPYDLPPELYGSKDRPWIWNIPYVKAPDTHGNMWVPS
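E. coli-derived human Tdp1, 1 nM final. Cpd preinc 15 min RT; substrate 15 nM final, 5 min RT; AS bead mix 10 ug/ml final, 10 min RT. Signal loss = tyrosine-FITC cleavage. No-enzyme wells = max signal.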
DT40 TDP1 CPT = growth inhibition of DT40 Tdp1-/-;hTDP1 cells with camptothecin (screen for TDP1 inhibitors). chicken DT40 Tdp1-/-;hTDP1 cells + 20 nM CPT, ATP luminescence, 48 h. Potency, µM (titrated, usually from 46.2 µM), for the others: at the top dose activity change, negative = growth inhibition, usual class: inhibitors. actives 12% (n = 420,000). AID 686979; also: % is scaled to controls: 0 for no effect and ±100 for the full control effect; nearly all actives have a fitted effect of over 55% in size
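Cell growth measured by CellTiter-Glo luminescence after a minimum 48 h, 37 C compound exposure with 20 nM CPT in Tdp1-knockout DT40 cells stably expressing hTDP1, seeded 400/well; qHTS titration format.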
ClpP mod = qHTS Assay for Activators of ClpP; ATP-dependent Clp protease proteolytic subunit (Bacillus subtilis (strain 168)), P80244; purified B. subtilis ClpP, FRET peptide cleavage, 20 min; Potency, µM (titrated, usually from 57.5 µM), for inactives: at the top dose activity change, negative = active; actives 1.9% (n = 340,000); AID 651965, 2013; active = well fitted falling curve with a large enough effect; inconclusive = small, poorly fitted or top-dose-only effect; inactive = no such curve, though single readings can be large or run the other way; also: the source files actives as falling curves though it sought activators and does not explain the sign; nearly all actives have a fitted effect of over 65% in size
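FRET quenching reversal measured ClpP activation: 10 microg/mL B. subtilis ClpP at pH 8 with the FRET-FV decapeptide, read at 430 nm after 320 nm excitation. The 20-min minus 0-min signal was scaled between DMSO/no-enzyme wells and ADEP (5.8 microM final).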
TDP1 cell noCPT = qHTS for Inhibitors of human tyrosyl-DNA phosphodiesterase 1 (TDP1): qHTS in cells in absence of CPT. DT40 Tdp1-/- hTDP1 cells, no CPT, ATP luminescence, 48 h. Potency, µM (series often up to 46.2 µM), for the others: top-dose activity change, negative = growth inhibition, most hits filed as inhibitors. actives 15% (n = 420,000). AID 686978, 2013; also: % is scaled to controls: 0 for no effect and ±100 for the full control effect; nearly all actives have a fitted effect of over 55% in size
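Luminescent ATP content (CellTiter-Glo) served as the growth readout. Knockout chicken DT40 cells expressing human TDP1 were exposed to compounds without camptothecin for a minimum 48 hr at 37 °C.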
Numbers without * were called inactive; ? = inconclusive; / = no result shown; [ ] = remark or other dose. The list is not random: actives were taken first. Their share in the collection is about 17%. Unless noted, calls follow the shape of the dose curve; as a rule, active = well fitted curve in the direction sought with a large enough effect; inconclusive = small, poorly fitted or top-dose-only effect, or another doubt; inactive = no such curve, though single readings can be large; an effect the other way counts as inactive or inconclusive. Potency is read from the fitted curve at half-maximal effect.

SMILES	TDP1 inh	DT40 TDP1 CPT	ClpP mod	TDP1 cell noCPT
O=C(CC(c1ccccc1)c1ccccc1)Nc1ccc(Cl)cn1	-6%	?	-3%	18µM*
Cc1ccc(NC(=O)Cn2c(=O)n(CCCC(=O)NCc3ccc4c(c3)OCO4)c(=O)c3ccccc32)cc1	-1%	?	-1%	?
O=CN(c1ccccc1)c1ccc2ccccc2c1	5%	0%	/	-18%
Nc1ccc(/C=C/c2cc(Cl)nc3ccccc23)cc1	/	4µM*	1%	4µM*
COc1ccc(OCC(=O)OCC(=O)NCc2ccco2)cc1	-1%	0%	28µM*	-10%
C[C@@H]1CN(C(=O)c2cc(COc3cccc(C(F)(F)F)c3)on2)C[C@H](C)O1	0%	?	-2%	?
O=C(CSc1oc(-c2ccccc2)nc1S(=O)(=O)c1ccccc1)c1ccccc1	6%	12µM*	-24%	15µM*
CCCN(CCC)C(=O)CC(c1ccc(F)cc1)c1ccco1 (stereo not given)	3%	?	0%	21µM*
O=C(COC(=O)C1CC2C=CC1C2)NCc1ccco1 (stereo not given)	28µM*	-25%	2%	-25%
Cc1ccc(S(=O)(=O)Nc2ccc(O)c3ccccc23)c(C)c1	/	3.7µM*	-4%	5.2µM*
O=C(NC1CC1)c1ccc2nc(-c3ccco3)c(-c3ccco3)nc2c1	?	?	-21%	13µM*
CCOc1cc(/C=N\NC(=O)Cc2ccccc2)ccc1OCC(=O)Nc1ccc(C)c(C)c1	-3%	13µM*	18%	21µM*
OC(c1ccc(F)cc1)c1nc(-c2cccc(F)c2)cs1 (stereo not given)	/	?	-2%	?
Cc1c(C(=O)N(C)C2CCOC2)cnn1-c1ncc2c(n1)-c1ccccc1CCC2 (stereo not given)	/	4%[9.04 µM]	/	-17%
Cc1ccn2c(-c3csc(NCc4ccccc4)n3)c(C)nc2c1	12%	?	?	15µM*
CCc1ccc(C(c2ccccc2)c2c[nH]c3ccc(C)cc23)s1 (stereo not given)	6%	?	-9%	16µM*
Cc1ccc(CN2CCN(Cc3ccc4cc(F)ccc4n3)CC2CCO)o1 (stereo not given)	6%	-1%	/	-12%
Cc1cccc(Cl)c1NC(=S)N1CCN(c2ccc([N+](=O)[O-])cn2)CC1	/	?	-2%	26µM*
COc1ccccc1CNc1cc(-c2ccccc2Cl)ncn1	/	16µM*	/	15µM*
c1cnc2nc3c4ccccc4c4ccccc4c3nc2c1	/	?	/	15µM*
CC(C)NC(=O)CSc1cn(CC(=O)N2CCCCCC2)c2ccccc12	5%	-13%	-5%	-21%
Cc1cccc(C(=O)Nc2ccc3nc(SCCOc4ccccc4)sc3c2)c1	-6%	?	?	?
Cc1ccc(S(=O)(=O)Nc2ccc3c(c2)OCCO3)cc1	-8%	-25%	-2%	?
O=c1c(-c2ccc(Cl)cc2)nc2cnc(N3CCNCC3)nc2n1-c1ccccc1	/	4.1µM*	/	4.6µM*
O=C(CSc1nc2ccccc2c(=O)n1Cc1ccco1)N1CCN(c2ccccc2)CC1	4%	?	-17%	26µM*
SMILES	TDP1 inh	DT40 TDP1 CPT	ClpP mod	TDP1 cell noCPT
CCCC/C=C/[C@@H](c1ccccc1)C1COC(=O)CC1O (stereo not given in full)	7%	/	/	/
Cc1cc(S(=O)(=O)N2CCN(CC(=O)N(C)Cc3ccccc3)CC2)ccc1Br	2%	?	-2%	15µM*
CC[N+]1(CC)CC2=Cc3c(ccc4ccccc34)CC2C1 (stereo not given)	6%	?	25µM*	21µM*
CC(C)(C)NC(=O)c1oc2ccccc2c1NC(=O)c1ccc(F)cc1	2%	?	-5%	?
CSc1ccccc1OCc1cc(C(=O)N(C)Cc2nonc2C)no1	2%[56.1 µM]	?	-2%	?
COc1ccccc1N1CCN(C(=O)Cn2c(=O)n3nc(-c4cccc(F)c4)nc3c3ccccc32)CC1	3%	0%	-2%	-13%
CCCCC/C=C\C\C=C/C=C/C=C/[C@@H](O)[C@@H](O)CCCC(=O)O	6%	/	/	/
